Results published in PubChem BioAssay AID1159580 (chemical genetic matrix, 2015).
Several values for one entry are separate records, joined by “and”; a condition that tells them apart may be missing. Equal entries are not always repeated. Hit rate of the full screen: of about 5,500 compounds, about 2,000 (36%) were called active. About 18% were inconclusive and are not listed. Cut-off read from the data, not from the text of the source: active = normalized growth mostly below about 0.91 (no sharp cut-off); inconclusive = no clear call, values can overlap the other calls; inactive = mostly above about 0.92. Some of the results follow.

Experiment: chemical genetic growth profiling, strain panel (AID 1159580);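 note: tested at 20 µM; growth read once vehicle control cultures reached saturation at 30 °C; 1 = growth at the plate median or of vehicle wells; lower values mean less growth of the strain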
Conditions: S. cerevisiae deletion strains, growth OD

Measured: normalized growth

CC1=C(C(=O)O)N2C(=O)[C@@H](NC(=O)[C@H](N)C3=CCC=CC3)C2SC1 (some centres not stated)
inactive: locus YAL013W, strain DEP1, hits give low values 1 | locus YAL021C, strain ccr4, hits give low values 1.01 | locus YAL026C, strain drs2, hits give low values 1.03 | locus YAL030W, strain snc1, hits give low values 1.03 | locus YBL061C, strain skt5, hits give low values 1.03 | locus YBR009C, strain hhf1, hits give low values 1.02 | locus YBR021W, strain FUR4, hits give low values 1.02 | locus YBR023C, strain chs3, hits give low values 1.02 | locus YBR171W, strain sec66, hits give low values 1.04 | locus YBR229C, strain ROT2, hits give low values 0.953 | locus YBR231C, strain swc5, hits give low values 1.04 | locus YBR279W, strain paf1, hits give low values 1.01 | locus YCL011C, strain gbp2, hits give low values 1.03 | locus YCL016C, strain dcc1, hits give low values 1.02 | locus YCL029C, strain bik1, hits give low values 0.998 | locus YCL061C, strain MRC1, hits give low values 1.02 | locus YCL069W, strain vba3, hits give low values 1.02 | locus YCR088W, strain abp1, hits give low values 1.02 | locus YDL005C, strain med2, hits give low values 1.03 | locus YDL035C, strain GPR1, hits give low values 0.965 | locus YDL040C, strain nat1, hits give low values 1.02 | locus YDL074C, strain BRE1, hits give low values 0.987 | locus YDL101C, strain DUN1, hits give low values 0.98 | locus YDL185W, strain tfp1, hits give low values 0.977 | locus YDL192W, strain arf1, hits give low values 0.989 | locus YDR001C, strain nth1, hits give low values 1.01 | locus YDR069C, strain doa4, hits give low values 1.02 | locus YDR101C, strain arx1, hits give low values 0.988 | locus YDR137W, strain rgp1, hits give low values 1.03 | locus YDR159W, strain sac3, hits give low values 1.04 | locus YDR162C, strain NBP2, hits give low values 0.951 | locus YDR195W, strain ref2 0.992 | locus YDR297W, strain sur2, hits give low values 1.02 | locus YDR318W, strain mcm21, hits give low values 1 | locus YDR334W, strain swr1, hits give low values 1.01 | locus YDR335W, strain msn5, hits give low values 1.02 | locus YDR388W, hits give low values 0.99 | locus YDR392W, strain spt3, hits give low values 1.03 | locus YDR502C, strain sam2, hits give low values 1.02 | locus YEL003W, strain gim4, hits give low values 1.02 | locus YEL037C, strain rad23, hits give low values 1.02 | locus YEL061C, strain CIN8 (second series), hits give low values 1.02 | locus YEL061C, strain CIN8, hits give low values 0.995 | locus YER015W, strain faa2, hits give low values 1 | locus YER016W, strain bim1, hits give low values 1.02 | locus YER110C, hits give low values 0.981 | locus YER111C, strain swi4, hits give low values 1.03 | locus YER155C, strain BEM2 (second series), hits give low values 1.03 | locus YER155C, strain BEM2, hits give low values 0.998 | locus YER167W, strain BCK2, hits give low values 0.989 | locus YFR010W, strain ubp6, hits give low values 1.03 | locus YGL078C, strain dbp3, hits give low values 0.993 | locus YGL086W, strain mad1, hits give low values 0.933 | locus YGL167C, strain pmr1, hits give low values 1.04 | locus YGL173C, strain kem1, hits give low values 1.03 | locus YGL227W, strain vid30, hits give low values 1.02 | locus YGL240W, strain doc1, hits give low values 1.03 | locus YGL248W, strain PDE1, hits give low values 1.01 | locus YGL253W, strain hxk2, hits give low values 1.03 | locus YGR135W, strain pre9, hits give low values 1.03 | locus YGR252W, strain gcn5, hits give low values 1.05 | locus YHR013C, strain ard1, hits give low values 1.05 | locus YHR027C, strain rpn1, hits give low values 1.02 | locus YHR030C, strain SLT2, hits give low values 0.994 and 0.964 | locus YHR079C, strain IRE1 (second series), hits give low values 1 | locus YHR079C, strain IRE1, hits give low values 0.956 | locus YHR094C, strain hxt1, hits give low values 0.983 | locus YHR129C, strain ARP1, hits give low values 0.988 | locus YHR142W, strain chs7, hits give low values 1.04 | locus YHR200W, strain rpn10, hits give low values 0.986 | locus YIL066C, strain RNR3, hits give low values 0.971 | locus YIL073C, strain SPO22, hits give low values 1.01 | locus YIL125W, strain kgd1, hits give low values 0.99 | locus YIR030C, strain dcg1, hits give low values 0.993 | locus YJL092W, strain hpr5, hits give low values 1.02 | locus YJL095W, strain BCK1 (second series), hits give low values 1.02 | locus YJL095W, strain BCK1, hits give low values 1.02 and 0.989 | locus YJL115W, strain asf1, hits give low values 1.03 | locus YJL129C, strain trk1, hits give low values 1.03 | locus YJL134W, strain LCB3, hits give low values 0.985 | locus YJL154C, strain vps35, hits give low values 1.01 | locus YJL164C, strain tpk1, hits give low values 1.02 | locus YJL166W, strain qcr8, hits give low values 1.02 | locus YJL168C, strain set2, hits give low values 0.994 | locus YJL187C, strain SWE1 (second series), hits give low values 0.996 | locus YJL187C, strain SWE1, hits give low values 1.03 | locus YJR043C, strain POL32, hits give low values 0.961
